Test results taken from PubChem BioAssay (NCATS).
Results filed as inconclusive are left out. Activity calls are given as the source filed them. Calls come from the whole dose curve; as a rule, active = well fitted curve in the direction sought with a large enough effect; inconclusive = small, poorly fitted or top-dose-only effect, or another doubt; inactive = no such curve, though single readings can be large; an effect the other way counts as inactive or inconclusive.

Key:
[1] = tested on: HaCat; experiment: Cytotoxic Profiling of Annotated Libraries Using Quantitative High-Throughput Screening (AID 1296008); conditions: Five cell lines viability, CellTiter-Glo ATP luminescence, 48-72 h; max response: hits give low values; note: nearly all actives have a fitted effect of over 60% in size; note: potency is the fitted concentration of half-maximal effect
Summary of the method: (§1)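 Cytotoxicity was measured as CellTiter-Glo ATP luminescence, read after 10 min at room temperature. Compound treatment of the cells lasted 48 or 72 hr at 37 degrees Celsius in a qHTS format.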

[2] = tested on: KB-3-1; experiment: as above; conditions: Five cell lines viability, CellTiter-Glo ATP luminescence, 48-72 h; max response: hits give low values
Summary of the method: as §1

[3] = tested on: NIH3T3; experiment: as above; conditions: Five cell lines viability, CellTiter-Glo ATP luminescence, 48-72 h; max response: hits give low values
Summary of the method: as §1

[4] = tested on: C33A; experiment: Primary qHTS to identify gynecologic anti-cancer compounds using libraries of approved drugs and bioactive compounds (AID 1345084); conditions: Gynecologic cancer cell panel viability, ATPlite luminescence, 48 h; series mostly up to 57.5 µM; note: nearly all actives have a fitted effect of over 55% in size
Summary of the method: (§2)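 Luminescence from the ATPlite ATP-monitoring reagent indicates viable cell number; lower signal means cytotoxicity. Cells received compound 16 h after seeding and were exposed for 48 h across five concentrations.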

[5] = tested on: CAOV3; experiment: as above; conditions: Gynecologic cancer cell panel viability, ATPlite luminescence, 48 h; series mostly up to 57.5 µM
Summary of the method: as §2

[6] = tested on: CASKI; experiment: as above; conditions: Gynecologic cancer cell panel viability, ATPlite luminescence, 48 h; series mostly up to 57.5 µM
Summary of the method: as §2

[7] = tested on: Es-2; experiment: as above; conditions: Gynecologic cancer cell panel viability, ATPlite luminescence, 48 h; series mostly up to 57.5 µM
Summary of the method: as §2

[8] = tested on: HeLa; experiment: as above; conditions: Gynecologic cancer cell panel viability, ATPlite luminescence, 48 h; series mostly up to 57.5 µM
Summary of the method: as §2

[9] = tested on: Hek293T; experiment: as above; conditions: Gynecologic cancer cell panel viability, ATPlite luminescence, 48 h, control line for the selectivity index; series mostly up to 57.5 µM
Summary of the method: as §2

[10] = tested on: JEG-3; experiment: as above; conditions: Gynecologic cancer cell panel viability, ATPlite luminescence, 48 h; series mostly up to 57.5 µM
Summary of the method: as §2

[11] = tested on: OV90; experiment: as above; conditions: Gynecologic cancer cell panel viability, ATPlite luminescence, 48 h; series mostly up to 57.5 µM
Summary of the method: as §2
% is set by controls: 0 for no effect and ±100 for the full control effect.

C/C=C/C=C/C(O)=C1\C(O)=C(C)C(=O)[C@@]2(C)OC(=O)[C@@](C)(NC(=O)/C=C/C(=O)O)[C@@H]12
inactive: max response [1] -17.6% | max response [2] -1.41% | max response [3] -1.65% | Potency [4] | Potency [5] | Potency [6] | Potency [7] | Potency [8] | Potency [9] | Potency [10] | Potency [11]

CC(C)[N+]1(C)C2CCC1CC(OC(=O)C(CO)c1ccccc1)C2 (stereo not drawn)
inactive: max response [1] -18.4% | max response [2] -2.64% | max response [3] -9.66% | Potency [4] | Potency [5] | Potency [6] | Potency [7] | Potency [8] | Potency [9] | Potency [10] | Potency [11]

Cc1cccc(S(=O)(=O)N2CCC[C@@H]2CCN2CCC(C)CC2)c1
inactive: max response [1] -28.1% | max response [2] -9.32% | max response [3] -11.7% | Potency [4] | Potency [5] | Potency [6] | Potency [7] | Potency [8] | Potency [9] | Potency [10] | Potency [11]

C[C@@H]1O[C@@H](O[C@H]2[C@H](O)[C@@H](O[C@@H]3O[C@H](CO)[C@@H](O)[C@H](O[C@@H]4O[C@H](CO)[C@@H](O)[C@H](O)[C@H]4O)[C@H]3O)[C@H](O[C@H]3CC[C@@]4(C)C(=CC[C@@H]5C4CC[C@@]4(C)C5C[C@@H]5OC6(CC[C@@](C)(CO[C@@H]7O[C@H](CO)[C@@H](O)[C@H](O)[C@H]7O)O6)[C@@H](C)[C@@H]54)C3)O[C@@H]2CO)[C@H](O)[C@H](O)[C@H]1OC1OC(CO)C(O)C(O)C1O (stereo partly drawn)
inactive: max response [1] -1.18% | outcome [2] | max response [3] -4.4% | activity change, negative = cytotoxicity [4] 0.138% [at 6.55 µM] | activity change, negative = cytotoxicity [5] 7.26% [at 6.55 µM] | activity change, negative = cytotoxicity [6] -16.9% [at 6.55 µM] | activity change, negative = cytotoxicity [7] -3.32% [at 6.55 µM] | activity change, negative = cytotoxicity [8] -0.928% [at 6.55 µM] | activity change, negative = cytotoxicity [9] 3.68% [at 6.55 µM] | activity change, negative = cytotoxicity [10] 1.09% [at 6.55 µM] | activity change, negative = cytotoxicity [11] -1.64% [at 6.55 µM]

Cc1nc2sc(C(=O)NCc3ccncc3)c(N)c2c(C)c1Cl
inactive: max response [1] 0.272% | max response [2] -3.45% | max response [3] -29.7% | Potency [4] | Potency [5] | Potency [6] | Potency [7] | Potency [8] | Potency [9] | Potency [10] | Potency [11]

CC1OC(OC2C(CO)OC(OCC3OC(OC(=O)C45CCC(C)(C)CC4C4=CCC6C7(C)CCC(OC8OC(CO)C(O)C(OC9OC(CO)C(O)C(O)C9O)C8O)C(C)(C)C7CCC6(C)C4(C)CC5)C(O)C(O)C3O)C(O)C2O)C(O)C(O)C1OC1OC(CO)C(O)C(O)C1O (stereo not drawn)
inactive: max response [1] -8.62% | max response [2] -0.0406% | max response [3] -0.84% | activity change, negative = cytotoxicity [4] -0.229% [at 6.55 µM] | activity change, negative = cytotoxicity [5] -14.1% [at 6.55 µM] | activity change, negative = cytotoxicity [6] 8.74% [at 6.55 µM] | activity change, negative = cytotoxicity [7] 5.26% [at 6.55 µM] | activity change, negative = cytotoxicity [8] 3.66% [at 6.55 µM] | activity change, negative = cytotoxicity [9] 13.1% [at 6.55 µM] | activity change, negative = cytotoxicity [10] 7.02% [at 6.55 µM] | activity change, negative = cytotoxicity [11] 6.18% [at 6.55 µM]

O=C(CCc1nnc2n(Cc3ccc(Cl)cc3)c(=O)c3ccccc3n12)NCCC1=CCCCC1
inactive: max response [1] 3.41% | max response [2] -11.9% | max response [3] 1.28% | Potency [4] | Potency [5] | Potency [6] | Potency [7] | Potency [8] | Potency [9] | Potency [10] | Potency [11]

C/C(=C\CCC1(C)C2CCC(C2)C1(C)O)C(=O)O (stereo not drawn)
inactive: max response [1] 0.481% | outcome [2] | max response [3] 3.29% | Potency [4] | Potency [5] | Potency [6] | Potency [7] | Potency [8] | Potency [9] | Potency [10] | Potency [11]

O=C(CCc1ccccc1)N1CCC(O)(Cn2cnc3cc(Cl)ccc3c2=O)CC1
inactive: max response [1] -6.79% | max response [2] -17% | max response [3] -4.94% | Potency [4] | Potency [5] | Potency [6] | Potency [7] | Potency [8] | Potency [9] | Potency [10] | Potency [11]

Cc1[nH]c2ccccc2c1C1=C(NCCc2ccc(F)cc2)C(=O)N(C)C1=O
active: Potency [1] 8.2 µM | Potency [3] 14.6 µM
inactive: max response [2] -15.2% | Potency [4] | Potency [5] | Potency [6] | Potency [7] | Potency [8] | Potency [9] | Potency [10] | Potency [11]

CCOC(=O)c1cc(C#N)c(N2CCC(C(=O)NS(=O)(=O)Cc3ccccc3)CC2)nc1C
inactive: max response [1] 2.62% | outcome [2] | max response [3] 4.98% | Potency [4] | Potency [5] | Potency [6] | Potency [7] | Potency [8] | Potency [9] | Potency [10] | Potency [11]

CCC(O)C(C)C1CCC(C(C)C(=O)O)O1 (stereo not drawn)
inactive: max response [1] 3.27% | outcome [2] | max response [3] 2.92% | Potency [4] | Potency [5] | Potency [6] | Potency [7] | Potency [8] | Potency [9] | Potency [10] | Potency [11]

CC(C)(C)OC(=O)N1CCC(OCc2nc(-c3ccncc3)no2)CC1
inactive: max response [1] 4.75% | max response [2] -6.38% | max response [3] -1.32% | Potency [4] | Potency [5] | Potency [6] | Potency [7] | Potency [8] | Potency [9] | Potency [10] | Potency [11]

CC(=O)C1=CCC2C3CCC4CC(O[C@@H]5O[C@H](CO)[C@@H](O[C@@H]6O[C@@H](C)[C@H](O)[C@@H](O)[C@H]6O)[C@H](O)[C@H]5O[C@@H]5O[C@H](CO)[C@@H](O)[C@H](O)[C@H]5O)CCC4(C)C3CCC12C (stereo partly drawn)
inactive: max response [1] -22.8% | outcome [2] | max response [3] -4.06% | Potency [4] | Potency [5] | Potency [6] | Potency [7] | Potency [8] | Potency [9] | Potency [10] | Potency [11]

C=C1C[C@]23C[C@H]1CC[C@H]2C1=C[C@H]2OC(=O)[C@@](C)([C@H]1[C@@H]3C(=O)O)[C@H]2O
inactive: max response [1] 1.41% | outcome [2] | max response [3] 3.03% | Potency [4] | Potency [5] | Potency [6] | Potency [7] | Potency [8] | Potency [9] | Potency [10] | Potency [11]

CC1(c2nc3c(C(N)=O)cccc3[nH]2)CCCN1 (stereo not drawn)
inactive: max response [1] -9.07% | outcome [2] | max response [3] -5.13% | Potency [4] | Potency [5] | Potency [6] | Potency [7] | Potency [8] | Potency [9] | Potency [10] | Potency [11]

O=C(NCc1cccc(O)c1)c1cc2cc(F)ccc2[nH]1
inactive: max response [1] -7.37% | max response [2] -5.86% | max response [3] -0.959% | Potency [4] | Potency [5] | Potency [6] | Potency [7] | Potency [8] | Potency [9] | Potency [10] | Potency [11]

C[C@@H]1O[C@@H](O[C@H]2[C@H](O[C@H]3[C@H](O)[C@@H](C(=O)O)O[C@@H](O[C@H]4CC[C@@]5(C)C(CC[C@]6(C)C5CC[C@]57OC[C@@]8(CCC(C)(C)CC85)[C@H](O)C[C@]76C)C4(C)C)[C@@H]3O[C@@H]3O[C@H](CO)[C@@H](O[C@@H]4OC[C@@H](O)[C@H](O)[C@H]4O)[C@H](O)[C@H]3O)O[C@H](CO)[C@H](O)[C@@H]2O)[C@H](O)[C@H](O)[C@H]1O (stereo partly drawn)
inactive: max response [1] 1.4% | outcome [2] | max response [3] 2.61% | activity change, negative = cytotoxicity [4] -0.321% [at 6.55 µM] | activity change, negative = cytotoxicity [5] 1.86% [at 6.55 µM] | activity change, negative = cytotoxicity [6] 3.57% [at 6.55 µM] | activity change, negative = cytotoxicity [7] -2.01% [at 6.55 µM] | activity change, negative = cytotoxicity [8] 1.31% [at 6.55 µM] | activity change, negative = cytotoxicity [9] 4.69% [at 6.55 µM] | activity change, negative = cytotoxicity [10] 1.85% [at 6.55 µM] | activity change, negative = cytotoxicity [11] -19.1% [at 6.55 µM]

C=C1CC[C@@H]2[C@@](C)(CO[C@@H]3O[C@H](CO)C(O)[C@H](O)C3O)[C@H](O)CC[C@@]2(C)[C@@H]1CC/C(C)=C/CO (stereo partly drawn)
inactive: max response [1] -3.82% | outcome [2] | max response [3] -10.1% | activity change, negative = cytotoxicity [4] -18.4% [at 11.6 µM] | activity change, negative = cytotoxicity [5] 1.16% [at 11.6 µM] | activity change, negative = cytotoxicity [6] -5.44% [at 11.6 µM] | activity change, negative = cytotoxicity [7] 9.56% [at 11.6 µM] | activity change, negative = cytotoxicity [8] -3.99% [at 11.6 µM] | activity change, negative = cytotoxicity [9] 2% [at 11.6 µM] | activity change, negative = cytotoxicity [10] 2.39% [at 11.6 µM] | activity change, negative = cytotoxicity [11] 6% [at 11.6 µM]

COc1c2c(c(C)c3c1C(=O)OC3)O[C@@]1(C)CC(O)C(C(C)(C)O)[C@](C)(CCC(=O)O)[C@H]1C2 (stereo partly drawn)
inactive: max response [1] 2% | outcome [2] | max response [3] -2.21% | Potency [4] | Potency [5] | Potency [6] | Potency [7] | Potency [8] | Potency [9] | Potency [10] | Potency [11]

CC(C)(O)c1ccc2c(c1)C(O)C[C@H]1[C@](C)(C(=O)O)CCC[C@]21C (stereo partly drawn)
inactive: max response [1] -7.52% | outcome [2] | max response [3] 4.86% | Potency [4] | Potency [5] | Potency [6] | Potency [7] | Potency [8] | Potency [9] | Potency [10] | Potency [11]

COC(=O)CC(O)C1OC(c2ccccc2)C(O)C1O (stereo not drawn)
inactive: max response [1] -28.3% | max response [2] 2.62% | max response [3] -5.26% | Potency [4] | Potency [5] | Potency [6] | Potency [7] | Potency [8] | Potency [9] | Potency [10] | Potency [11]

C=CC(C)(O)CC[C@H]1C(=C)CCC2[C@](C)(C(=O)O)CCC[C@@]21C (stereo partly drawn)
inactive: max response [1] -5.99% | max response [2] 0.39% | max response [3] 2.59% | Potency [4] | Potency [5] | Potency [6] | Potency [7] | Potency [8] | Potency [9] | Potency [10] | Potency [11]
